Reference: PubChem BioAssay (EPA / NIEHS)
Values joined by “and” are separate entries in the source; they are usually repeats but may differ in a detail not shown here. Equal values may be shown once. A structure can be active in one record and inactive in another. Active and inactive are the calls of the source. Rule for the calls: active = hit-call score of the fitted dose curve at least 0.9, where 1 is the maximum; inactive = score below 0.9.

Assays:
[1] = read-out: Interleukin-1 alpha (IL1a), IL1A (gene 3552); assay: BSK_KF3CT_IL1a: BioMAP Diversity Plus: KF3CT Assay for Interleukin-1 alpha (IL1a) Biomarker Activity (AID 2283070); details: primary human keratinocytes with fibroblasts; actives raise or lower the signal
In short: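 Human keratinocyte plus foreskin fibroblast primary co-culture, sampled 24 h after chemical dosing. IL-1a measured by ELISA; responses fitted bidirectionally against DMSO baseline (negative control), so gain or loss of signal both count.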

[2] = read-out: TIMP metallopeptidase inhibitor 2 (TIMP2), TIMP2 (gene 7077); assay: BSK_KF3CT_TIMP2: BioMAP Diversity Plus: KF3CT Assay for TIMP metallopeptidase inhibitor 2 (TIMP2) Biomarker Activity (AID 2283071); details: primary human keratinocytes with fibroblasts; actives raise or lower the signal
In short: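 Keratinocyte–fibroblast co-culture, 24 h exposure; TIMP-2 ELISA, DMSO-normalised bidirectional fit. Parallel SRB (0.1%, TCA-fixed, 560 nm) total-protein staining gauges cytotoxicity.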

[3] = read-out: Transforming growth factor beta 1 (TGFb1), TGFB1 (gene 7040); assay: BSK_KF3CT_TGFb1: BioMAP Diversity Plus: KF3CT Assay for Transforming growth factor beta 1 (TGFb1) Biomarker Activity (AID 2283072); details: primary human keratinocytes with fibroblasts; actives raise or lower the signal
In short: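 Signal changes in either direction, relative to DMSO, define activity here. TGF-b1 is read by ELISA from a human keratinocyte-fibroblast co-culture 24 h post-dose.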

[4] = read-out: C-C motif chemokine 2 (Homo sapiens) (UniProt P13500); assay: BSK_KF3CT_MCP1: BioMAP Diversity Plus: KF3CT Assay for Monocyte Chemoattractant Protein 1 (MCP1/CCL2) Biomarker Activity (AID 2283073); details: primary human keratinocytes with fibroblasts; actives raise or lower the signal
In short: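 Human keratinocyte–foreskin fibroblast co-culture; MCP-1 measured by ELISA 24 h after dosing. Bidirectional fit vs DMSO; cytotoxicity tracked by SRB total protein in parallel cultures.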

[5] = read-out: Matrix Metallopeptidase 9 (MMP9), MMP9 (gene 4318); assay: BSK_KF3CT_MMP9: BioMAP Diversity Plus: KF3CT Assay for Matrix Metallopeptidase 9 (MMP9) Biomarker Activity (AID 2283074); details: primary human keratinocytes with fibroblasts; actives raise or lower the signal;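 for AC50: MMP9 protein level quantified by ELISA in the co-culture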
In short: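 Keratinocyte plus foreskin fibroblast human primary skin co-culture was dosed with chemical and MMP-9 was quantified by ELISA 24 h later. Bidirectional curve fitting used DMSO as negative control and activity baseline.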

[6] = read-out: urokinase plasminogen activator (uPA), PLAU (gene 5328); assay: BSK_KF3CT_uPA: BioMAP Diversity Plus: KF3CT Assay for urokinase plasminogen activator (uPA) Biomarker Activity (AID 2283075); details: primary human keratinocytes with fibroblasts; actives raise or lower the signal
In short: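 Human keratinocyte plus foreskin fibroblast primary co-culture exposed to chemical for 24 h. uPA levels were quantified by ELISA, and activity was fitted bidirectionally against a DMSO negative-control baseline.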

[7] = read-out: E-selectin (Homo sapiens) (UniProt P16581); assay: BSK_LPS_Eselectin: BioMAP Diversity Plus: LPS Assay for Eselectin Biomarker Activity (AID 2283077); details: primary human HUVEC with PBMC; actives raise or lower the signal
In short: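 Human umbilical vein endothelial cells co-cultured with PBMC under LPS stimulation; cell-surface E-selectin measured by ELISA 24 h after dosing. Change in either direction versus DMSO, with SRB total-protein staining in parallel cultures for cytotoxicity.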

[8] = read-out: Interleukin-8 (IL8), CXCL8 (gene 3576); assay: BSK_LPS_IL8: BioMAP Diversity Plus: LPS Assay for Interleukin-8 (IL8) Biomarker Activity (AID 2283078); details: primary human HUVEC with PBMC; actives raise or lower the signal
In short: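 Human umbilical vein endothelial cells co-cultured with PBMC, LPS-stimulated, exposed to compound for 24 h. IL-8 quantified by ELISA; fitted in both directions against DMSO, with SRB total-protein staining of parallel cultures for cytotoxicity.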

[9] = BSK_LPS_SRB: Viability Assessment in the BioMAP Diversity Plus: LPS Assay (AID 2283079); details: primary human HUVEC with PBMC;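 note: total protein by sulforhodamine B absorbance as a cytotoxicity measure; measured one day after compound addition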
In short: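 Co-culture of human umbilical vein endothelial cells and PBMC, read 24 h after dosing. Total protein by 0.1% SRB staining after 10% TCA fixation, absorbance at 560 nm; bidirectional fit against DMSO.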

[10] = read-out: Interleukin-1 alpha (IL1a), IL1A (gene 3552); assay: BSK_LPS_IL1a: BioMAP Diversity Plus: LPS Assay for Interleukin-1 alpha (IL1a) Biomarker Activity (AID 2283080); details: primary human HUVEC with PBMC; actives raise or lower the signal
In short: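 Human umbilical vein endothelial cells co-cultured with PBMC and stimulated with LPS; IL-1a measured by ELISA 24 h after dosing. Bidirectional fitting against DMSO; cytotoxicity checked by SRB staining in parallel cultures.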

[11] = read-out: Monocyte Chemoattractant Protein-1 (MCP1), CCL2 (gene 6347); assay: BSK_LPS_MCP1: BioMAP Diversity Plus: LPS Assay for Monocyte Chemoattractant Protein-1 (MCP1) Biomarker Activity (AID 2283081); details: primary human HUVEC with PBMC; actives raise or lower the signal;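 for AC50: secreted MCP-1 protein quantified by ELISA in culture supernatant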
In short: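 Human umbilical vein endothelial cells co-cultured with PBMC, LPS-stimulated; secreted MCP-1 measured by ELISA 24 h after compound addition. Bidirectional curve fitting against DMSO baseline; SRB total-protein staining in parallel cultures for cytotoxicity.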

[12] = BSK_LPS_PGE2: BioMAP Diversity Plus: LPS Assay for Prostaglandin E2 (PGE2) Biomarker Activity (AID 2283082); details: primary human HUVEC with PBMC; actives raise or lower the signal;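 for AC50: secreted prostaglandin E2 measured by ELISA in LPS-stimulated co-culture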
In short: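 Endpoint derived from bidirectional curve fitting versus DMSO of ELISA-measured PGE2 in LPS-stimulated human primary vascular co-culture (HUVEC with PBMC) harvested at 24 h.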

[13] = read-out: Macrophage colony-stimulating factor (MCSF), CSF1 (gene 1435); assay: BSK_LPS_MCSF: BioMAP Diversity Plus: LPS Assay for Macrophage colony-stimulating factor (MCSF) Biomarker Activity (AID 2283083); details: primary human HUVEC with PBMC; actives raise or lower the signal
In short: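 HUVEC–PBMC co-culture, M-CSF measured by ELISA 24 h after chemical dosing. Fitted in both directions relative to DMSO as negative control; overt cytotoxicity assessed by SRB total-protein staining in parallel cultures.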

[14] = read-out: Tissue Factor, F3 (gene 2152); assay: BSK_LPS_TissueFactor: BioMAP Diversity Plus: LPS Assay for Tissue Factor Biomarker Activity (AID 2283084); details: primary human HUVEC with PBMC; actives raise or lower the signal
In short: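 Human umbilical vein endothelial cells co-cultured with PBMC were dosed with compound. Cell-surface CD142 was measured by ELISA 24 h later. Activity was fitted bidirectionally against DMSO, with SRB total-protein staining in parallel cultures for cytotoxicity.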

[15] = read-out: Tumor necrosis factor (Homo sapiens) (UniProt P01375); assay: BSK_LPS_TNFa: BioMAP Diversity Plus: LPS Assay for Tumour Necrosis Factor alpha (TNFa) Biomarker Activity (AID 2283085); details: primary human HUVEC with PBMC; actives raise or lower the signal;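 for AC50: TNFa protein level quantified by ELISA in the co-culture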
In short: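 Primary human vascular co-culture of HUVEC and PBMC; TNFa ELISA 24 h after treatment, analysed as increase or decrease relative to DMSO control.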

[16] = read-out: Vascular cell adhesion molecule 1 (VCAM1), VCAM1 (gene 7412); assay: BSK_LPS_VCAM1: BioMAP Diversity Plus: LPS Assay for Vascular cell adhesion molecule 1 (VCAM1) Biomarker Activity (AID 2283086); details: primary human HUVEC with PBMC; actives raise or lower the signal
In short: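 Primary human vascular co-culture (umbilical vein endothelium plus PBMC) stimulated with LPS received chemical; 24 h later VCAM-1 was read by ELISA. Overt cytotoxicity was assessed by sulforhodamine B staining of parallel cultures at the same time point.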

CD38, CD38 (gene 952) = assay: BSK_SAg_CD38: BioMAP Diversity Plus: SAg Assay for CD38 Biomarker Activity (AID 2283087); details: primary human HUVEC with PBMC; actives raise or lower the signal
In short: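 Fluorescence ELISA of cell-surface CD38 served as the read-out, with either increase or decrease fitted against DMSO controls. Cells were a human umbilical vein endothelium plus PBMC co-culture under SEB/TSST-1 stimulation, measured 24 h after dosing.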

CD40, CD40 (gene 958) [17] = assay: BSK_SAg_CD40: BioMAP Diversity Plus: SAg Assay for CD40 Biomarker Activity (AID 2283088); details: primary human HUVEC with PBMC; actives raise or lower the signal
In short: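 HUVEC plus PBMC co-culture, superantigen-activated, with CD40 read by ELISA 24 h after dosing. Curves fitted in both directions against DMSO. Overt cytotoxicity checked by parallel SRB total-protein staining.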

CD69, CD69 (gene 969) = assay: BSK_SAg_CD69: BioMAP Diversity Plus: SAg Assay for CD69 Biomarker Activity (AID 2283089); details: primary human HUVEC with PBMC; actives raise or lower the signal;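 for AC50: cell surface CD69 protein quantified by ELISA with fluorescence detection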
In short: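 Primary human vascular co-culture (umbilical vein endothelium with peripheral blood mononuclear cells) exposed to test chemical for 24 h. CD69 levels quantified by fluorescence ELISA; DMSO served as negative control for bidirectional fitting.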

CD40, CD40 (gene 958) [18] = assay: BSK_LPS_CD40: BioMAP Diversity Plus: LPS Assay for CD40 Biomarker Activity (AID 2283076); details: primary human HUVEC with PBMC; actives raise or lower the signal
In short: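 HUVEC plus PBMC co-culture stimulated with LPS; CD40 quantified by ELISA 24 h after compound dosing. Fitting was bidirectional relative to DMSO. SRB staining of parallel cultures flagged overt cytotoxicity.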

Measured: AC50

E-selectin (Homo sapiens), sequence (P16581 whole entry, looked up): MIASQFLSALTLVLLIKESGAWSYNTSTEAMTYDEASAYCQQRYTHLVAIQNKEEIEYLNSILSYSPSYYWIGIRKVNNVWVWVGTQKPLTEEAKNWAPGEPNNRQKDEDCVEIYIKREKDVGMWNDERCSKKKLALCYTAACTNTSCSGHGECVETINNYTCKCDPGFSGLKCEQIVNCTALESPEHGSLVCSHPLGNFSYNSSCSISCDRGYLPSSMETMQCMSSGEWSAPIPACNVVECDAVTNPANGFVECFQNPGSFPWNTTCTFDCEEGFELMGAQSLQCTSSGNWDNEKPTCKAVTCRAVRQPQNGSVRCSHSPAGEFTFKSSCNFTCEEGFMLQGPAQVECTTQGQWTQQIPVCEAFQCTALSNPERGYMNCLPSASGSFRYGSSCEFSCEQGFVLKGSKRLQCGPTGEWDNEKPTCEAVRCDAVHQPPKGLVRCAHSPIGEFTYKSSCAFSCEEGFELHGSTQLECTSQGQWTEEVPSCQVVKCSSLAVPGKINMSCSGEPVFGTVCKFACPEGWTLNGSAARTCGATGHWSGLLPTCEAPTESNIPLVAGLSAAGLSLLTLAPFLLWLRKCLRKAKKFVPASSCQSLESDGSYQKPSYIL
Tumor necrosis factor (Homo sapiens), sequence (P01375 whole entry, looked up): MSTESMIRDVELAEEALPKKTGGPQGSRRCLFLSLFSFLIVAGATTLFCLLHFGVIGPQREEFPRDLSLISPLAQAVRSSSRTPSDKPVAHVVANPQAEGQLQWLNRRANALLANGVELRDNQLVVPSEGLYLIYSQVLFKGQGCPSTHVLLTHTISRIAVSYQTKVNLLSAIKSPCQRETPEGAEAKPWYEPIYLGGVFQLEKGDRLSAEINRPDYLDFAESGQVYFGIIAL

CCOC(=O)C(C)Oc1ccc(Oc2nc3ccc(Cl)cc3o2)cc1 (stereo not drawn)
active: [5] 9.61 µM | [12] 24.3 µM | CD38, CD38 (gene 952) 23.6 µM | CD40, CD40 (gene 958) [17] 12 µM
inactive: [1] | [2] | [3] | [4] | [6] | [7] | [8] | [9] | [10] | [11] | [13] | [14] | [15] | [16] | CD69, CD69 (gene 969)

CC(C)(c1ccc(O)cc1)c1ccc(O)cc1
active: [12] 16.6 µM and 10.3 µM and 11.1 µM | [15] 2.8 µM | [16] 25.5 µM and 27 µM and 20 µM | CD38, CD38 (gene 952) 13.8 µM | CD40, CD40 (gene 958) [17] 20.3 µM and 5.31 µM
inactive: [1] | [2] | [3] | [4] | [5] | [6] | [7] | [8] | [9] | [10] | [11] | [12] | [13] | [14] | [15] | [16] | CD38, CD38 (gene 952) | CD40, CD40 (gene 958) [17] | CD69, CD69 (gene 969)

CCOC(=O)NCCOc1ccc(Oc2ccccc2)cc1
active: [4] 4.43 µM | [5] 30.3 µM | CD40, CD40 (gene 958) [18] 8.9 µM | [9] 14.2 µM | [11] 14.4 µM | [13] 14.7 µM | CD38, CD38 (gene 952) 29.1 µM | CD40, CD40 (gene 958) [17] 14.5 µM | CD69, CD69 (gene 969) 25.3 µM
inactive: [1] | [2] | [3] | [6] | [7] | [8] | [10] | [12] | [14] | [15] | [16]
